Data published in PubChem BioAssay (NCI).
This is part of a sample that, as a whole, favours compounds with a hit. Of some 79,000 tested, about 15% had one in any assay. Calls of active or inactive are those of the source. No stated cut-off is given here; in the data, active means growth inhibition above about 70%; inactive means the rest.

Tests used:
[1] = NCI Yeast Anticancer Drug Screen. Data for the wt1 strain (AID 149);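 further: 0% = growth of vehicle-treated wt1 cultures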; conditions: S. cerevisiae wt1 strain (SPY 50644) growth inhibition, active compounds read high
Method in brief: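 Growth inhibition read against vehicle controls after compound exposure of the wt1 yeast strain.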

[2] = NCI Yeast Anticancer Drug Screen. Data for the rad50EPP+ strain (AID 151);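 further: 0% = growth of vehicle-treated control cultures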; conditions: S. cerevisiae rad50 mutant strain, active compounds read high
Method in brief: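 One strain with a rad50 alteration (rad50EPP+) was compound-treated, its growth then compared to that of vehicle controls.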

[3] = NCI Yeast Anticancer Drug Screen. Data for the mgt1 strain (AID 153); conditions: S. cerevisiae mgt1 mutant growth inhibition, active compounds read high
Method in brief: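 After exposure of the mgt1 yeast mutant to compound, growth was measured and reported as inhibition compared with vehicle controls.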

[4] = NCI Yeast Anticancer Drug Screen. Data for the rad50 strain (AID 155);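 further: 0% = growth of vehicle-only cultures of the same strain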; conditions: S. cerevisiae rad50 strain growth inhibition, active compounds read high
Method in brief: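 Readout: growth inhibition relative to vehicle-treated cultures. Compound exposure was carried out in a genetically defined yeast strain deficient in DNA damage repair.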

[5] = NCI Yeast Anticancer Drug Screen. Data for the mec2-1 strain (AID 157); conditions: S. cerevisiae mec2-1 strain, active compounds read high
Method in brief: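 Test agents were screened against the mec2-1 yeast strain, with defined DNA repair or cell cycle alteration. Growth was scored as inhibition against vehicle-only controls.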

[6] = NCI Yeast Anticancer Drug Screen. Data for the rad14 strain (AID 159);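 further: 0% = growth of vehicle-treated control cultures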; conditions: S. cerevisiae rad14 strain growth inhibition, active compounds read high
Method in brief: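 Growth inhibition vs vehicle controls; genetically altered yeast strain (DNA damage repair defect) treated with test compounds.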

[7] = NCI Yeast Anticancer Drug Screen. Data for the sgs1 mgt1 strain (AID 161);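 further: 0% = growth of cultures given vehicle only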; conditions: S. cerevisiae sgs1 mgt1 strain, active compounds read high
Method in brief: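 Inhibition of yeast growth, normalised to vehicle-treated controls, is reported for a strain bearing genetic alterations in DNA damage repair.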

[8] = NCI Yeast Anticancer Drug Screen. Data for the CLN2oe strain (AID 163);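 further: 0% = growth of vehicle-only control cultures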; conditions: S. cerevisiae CLN2oe strain, active compounds read high
Method in brief: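 Here, growth inhibition in a cell-cycle-altered yeast strain after compound exposure was quantified against vehicle control growth.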

[9] = NCI Yeast Anticancer Drug Screen. Data for the cln2 rad14 strain (AID 165);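 further: 0% = growth equal to vehicle treated cultures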; conditions: S. cerevisiae cln2 rad14 strain, active compounds read high
Method in brief: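 Growth of compound-exposed yeast (cln2 rad14 genotype) measured and expressed as inhibition relative to vehicle.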

[10] = NCI Yeast Anticancer Drug Screen. Data for the bub3 strain (AID 167); conditions: S. cerevisiae bub3 mutant strain, active compounds read high
Method in brief: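 Readout: yeast growth inhibition, expressed relative to vehicle-only wells. The test organism is a mutant strain from a panel with lesions in DNA repair or checkpoint genes.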

[11] = NCI Yeast Anticancer Drug Screen. Data for the wt2 strain (AID 169);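 further: 0% = growth of vehicle-treated yeast cultures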; conditions: S. cerevisiae wt2 strain growth inhibition, active compounds read high
Method in brief: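 Genetically defined yeast strains from a DNA-repair/cell-cycle panel were used. Compound-exposed yeast growth was measured, and the inhibition was calculated relative to vehicle treatment.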

[12] = NCI Yeast Anticancer Drug Screen. Data for the sgs1 strain (AID 173);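 further: 0% = growth of vehicle-only control cultures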; conditions: S. cerevisiae sgs1 mutant, active compounds read high
Method in brief: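 Relative growth inhibition, referenced to vehicle, was determined in a yeast strain with a defined alteration affecting DNA damage repair or cell cycle control after compound exposure.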

[13] = NCI Yeast Anticancer Drug Screen. Data for the mlh1 rad18 strain (AID 175); conditions: S. cerevisiae mlh1 rad18 strain growth inhibition, active compounds read high
Method in brief: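 In this whole-cell yeast screen, a strain with altered DNA damage repair is challenged with compound, and its growth is measured against matched vehicle-treated controls.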

[14] = NCI Yeast Anticancer Drug Screen. Data for the rad18 strain (AID 177); conditions: S. cerevisiae rad18 mutant growth inhibition, active compounds read high
Method in brief: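 Screen uses a yeast strain with a defined lesion in DNA damage repair; compound effect is read as loss of growth compared to untreated vehicle cultures.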

[15] = at 5.0 µM (retest, dose inferred, filed as 0.5)
[16] = at 50.0 µM (retest, dose inferred, filed as 5.0)

Measured: growth inhibition

CCCCOc1ccc(Nc2c3ccccc3nc3ccccc23)cc1
active: [1]; at 33.0 µM 98% | [1]; at 100.0 µM 83% | [2]; at 3.7 µM 71% | [2]; at 11.0 µM 91% | [2]; at 33.0 µM 94% | [2]; at 100.0 µM 78% | [3]; at 11.0 µM 86% | [3]; at 33.0 µM 99% | [3]; at 100.0 µM 78% | [4]; at 3.7 µM 79% | [4]; at 11.0 µM 93% | [4]; at 33.0 µM 98% | [4]; [16] 96% | [4]; at 50.0 µM 90.7% | [4]; at 100.0 µM 85% | [5]; at 33.0 µM 97% | [5]; [16] 89% | [5]; at 50.0 µM 88% | [5]; at 100.0 µM 73% | [6]; at 33.0 µM 97% | [7]; [16] 94% | [7]; at 50.0 µM 91.3% | [8]; at 11.0 µM 72% | [8]; at 33.0 µM 98% | [8]; at 100.0 µM 76% | [9]; at 50.0 µM 88.8% | [10]; at 33.0 µM 99% | [10]; [16] 98% | [10]; at 50.0 µM 86.8% | [11]; at 11.0 µM 75% | [11]; at 33.0 µM 98% | [11]; at 100.0 µM 78% | [12]; at 11.0 µM 87% | [12]; at 33.0 µM 98% | [12]; at 100.0 µM 82% | [13]; [16] 92% | [13]; at 50.0 µM 87% | [14]; at 11.0 µM 89% | [14]; at 33.0 µM 99% | [14]; at 100.0 µM 75%
inactive: [1]; at 1.2 µM -12% | [1]; at 3.7 µM -24% | [1]; at 11.0 µM 69% | [2]; at 1.2 µM 13% | [3]; at 1.2 µM -27% | [3]; at 3.7 µM -13% | [4]; at 1.2 µM 41% | [4]; [15] 50% | [5]; at 1.2 µM -24% | [5]; at 3.7 µM -37% | [5]; [15] 12% | [5]; at 11.0 µM 68% | [6]; at 1.2 µM -77% | [6]; at 3.7 µM -66% | [6]; at 11.0 µM 43% | [6]; at 100.0 µM 61% | [7]; [15] 10% | [8]; at 1.2 µM -26% | [8]; at 3.7 µM 0% | [9]; [15] 10% | [9]; [16] -7% | [10]; at 1.2 µM -56% | [10]; at 3.7 µM -55% | [10]; [15] 15% | [10]; at 11.0 µM 66% | [10]; at 100.0 µM 69% | [11]; at 1.2 µM 7% | [11]; at 3.7 µM -10% | [12]; at 1.2 µM -3% | [12]; at 3.7 µM -11% | [13]; [15] 26% | [14]; at 1.2 µM -9% | [14]; at 3.7 µM -9%
